From PubChem BioAssay
MOR-DOR inv ag: inverse agonist of human OPRM1-OPRD1 heterodimerization. 0.21% of 340,000 active. P35372+P41143. cell-based MOR-DOR heterodimer luminescence, inverse agonism. inhibition, % at 9.3 µM. AID 504357; in the data active means inhibition above about 22%, passing the limit was not always enough;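 further: 0% = cells with DMSO and 100% = wells without cells with DMSO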
HTR5A inv ag: counter-screen for OPRM1-OPRD1 inverse agonists: human HTR5A inverse agonism; 0.083% of 340,000 active; AID 504634; HTR5A cell line, luminescence; inhibition, % at 9.3 µM; P47898; in the data active means inhibition mostly above about 23%, no sharp cut-off; inactive means mostly below about 18%;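 further: 0% = cells with DMSO and 100% = no-cell wells with DMSO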
HTR5A ag: HTR5A agonism, opioid heterodimer counter-screen. P47898. HTR5A agonist assay, luminescence, cell-based. activation, % at 9.3 µM. 0.61% of 340,000 active. AID 504692; in the data active means activation mostly above about 9.5%, no sharp cut-off; inactive means mostly below about 7.6%;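 further: 0% = cells with vehicle only and 100% = reference agonist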
beta cell repl: induces beta-cell replication in MIN6 cells; proliferation, % at 10 µM; 0.29% of 330,000 active; MIN6 cells proliferation, ATPlite luminescence, 48 h; cells starved in 0.2% serum; 100% = growth in 10% serum;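 active means compounds whose signal lies at least 3.5 SD above the mean of all wells on their plate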;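 further: 0% = DMSO-treated cells in low-serum medium and 100% = 10% serum control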
MOR-DOR ag: OPRM1-OPRD1 heterodimerization agonism | AID 504326 | activation, % at 9.3 µM | cells, luminescence | 0.3% of 340,000 active;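 further: 0% = vehicle-treated cells and 100% = reference agonist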
p-CIP stab down: p/CIP protein destabilization. F442A p/CIP-EGFP cells, EGFP fluorescence, 16 h. 0.01% of 290,000 active. decrease of EGFP signal, % at 10 µM;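 active means EGFP signal decrease of at least 30% at 10 µM or well 3 SD below plate mean, unless failing retest; inactive means the rest, including hits failing retest or dose response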
Target sequence (Q05BA5 1-1403): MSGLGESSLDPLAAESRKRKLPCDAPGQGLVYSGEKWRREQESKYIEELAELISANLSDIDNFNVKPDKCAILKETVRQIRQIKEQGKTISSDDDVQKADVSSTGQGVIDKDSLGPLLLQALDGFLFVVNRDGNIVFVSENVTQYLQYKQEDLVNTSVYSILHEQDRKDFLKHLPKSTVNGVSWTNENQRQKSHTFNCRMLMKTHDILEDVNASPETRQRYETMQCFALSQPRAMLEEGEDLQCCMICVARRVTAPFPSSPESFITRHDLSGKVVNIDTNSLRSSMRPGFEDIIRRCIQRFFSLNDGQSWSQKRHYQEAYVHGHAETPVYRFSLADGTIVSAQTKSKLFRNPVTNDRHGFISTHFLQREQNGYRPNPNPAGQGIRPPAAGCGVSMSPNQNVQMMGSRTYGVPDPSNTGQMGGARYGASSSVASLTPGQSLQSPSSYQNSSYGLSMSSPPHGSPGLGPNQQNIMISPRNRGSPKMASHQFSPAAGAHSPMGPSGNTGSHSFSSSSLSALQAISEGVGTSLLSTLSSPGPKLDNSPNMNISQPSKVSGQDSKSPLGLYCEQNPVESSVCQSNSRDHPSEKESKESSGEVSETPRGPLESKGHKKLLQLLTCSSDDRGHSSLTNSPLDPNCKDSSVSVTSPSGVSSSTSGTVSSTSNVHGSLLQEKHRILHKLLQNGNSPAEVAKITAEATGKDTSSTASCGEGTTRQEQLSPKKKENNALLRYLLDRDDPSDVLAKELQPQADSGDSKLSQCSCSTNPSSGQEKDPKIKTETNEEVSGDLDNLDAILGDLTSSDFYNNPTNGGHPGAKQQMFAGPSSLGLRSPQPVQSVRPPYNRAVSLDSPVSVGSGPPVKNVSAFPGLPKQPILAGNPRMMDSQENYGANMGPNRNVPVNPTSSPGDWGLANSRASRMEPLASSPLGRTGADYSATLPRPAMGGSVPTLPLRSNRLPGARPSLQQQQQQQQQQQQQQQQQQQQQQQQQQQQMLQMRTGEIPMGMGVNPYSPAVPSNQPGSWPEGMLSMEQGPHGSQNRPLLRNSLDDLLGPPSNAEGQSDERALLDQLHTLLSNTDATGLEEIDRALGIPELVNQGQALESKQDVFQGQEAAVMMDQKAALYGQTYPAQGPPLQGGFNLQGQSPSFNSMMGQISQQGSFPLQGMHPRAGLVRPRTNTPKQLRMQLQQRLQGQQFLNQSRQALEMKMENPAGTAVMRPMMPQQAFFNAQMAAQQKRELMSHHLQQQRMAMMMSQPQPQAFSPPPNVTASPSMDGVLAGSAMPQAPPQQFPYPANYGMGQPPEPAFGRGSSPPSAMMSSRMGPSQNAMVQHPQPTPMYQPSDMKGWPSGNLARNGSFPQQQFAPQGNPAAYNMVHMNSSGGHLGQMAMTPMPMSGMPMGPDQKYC
OPRM1-D1 ag cf: confirmation of human OPRM1-OPRD1 heterodimerization agonists. cells, MOR-DOR heterodimerization, luminescence complementation. activation, % at 9.3 µM. 45% of 830 active. shares compounds with MOR-DOR ag. AID 504904;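 further: 0% = vehicle-treated cells and 100% = reference agonist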
HTR5A ag ctr2: HTR5A agonism, opioid heterodimer counter-screen | HTR5A agonist counterscreen, cell luminescence | activation, % at 9.3 µM | 8% of 830 active | shares compounds with MOR-DOR ag | AID 504905; in the data active means activation above about 17%;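 further: 0% = vehicle-treated cells and 100% = reference agonist response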
MOR-DOR inv conf: confirmation of human OPRM1-OPRD1 heterodimerization inverse agonists. shares compounds with MOR-DOR inv ag. cells expressing OPRM1/OPRD1 heterodimer, luminescence. inhibition, % at 9.3 µM. 20% of 580 active; in the data active means inhibition above about 32%;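 further: 0% = cells with DMSO and 100% = wells lacking cells with DMSO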
HTR5A inv ctr2: inverse agonist of human HTR5A in OPRM1-OPRD1 counter-screen; shares compounds with MOR-DOR inv ag; HTR5A-expressing cells, luminescence, inverse agonism; inhibition, % at 9.3 µM; 580 tested, under 10 active; AID 504914; call rule not given here;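 further: 0% = cells with DMSO and 100% = no-cell wells with DMSO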
* hit, by the source's call; i = inactive; · = no result shown. Rows were chosen to be rich in hits. Some 1.4% of all compounds tested hit in one or more screens of this group. Unless noted, no stated cut-off is given here; in the data, active means activation above about 18%; inactive means the rest.

SMILES	MOR-DOR inv ag	HTR5A inv ag	HTR5A ag	beta cell repl	MOR-DOR ag	p-CIP stab down	OPRM1-D1 ag cf	HTR5A ag ctr2	others
CC(=O)Nc1ccc(S(=O)(=O)NC2=C(N3CCN(Cc4ccccc4)CC3)C(=O)c3ccccc3C2=O)cc1	-288.5	7.0	-1.7	·	55.5*	-8.7	69.2*	-7.2
O=C(Nc1c(C(=O)O)[nH]c2ccccc12)c1cccc(C(F)(F)F)c1	8.9	13.1	-4.2	-2.6	-1.7	-7.9	·	·
O=C(CCC(=O)c1cccs1)OCC(=O)c1ccc(F)cc1	13.9	15.1	-3.9	0.7	-2.7	·	·	·
COc1ccccc1CC(=O)Nc1cc(OC)c(NC(=O)c2ccccc2)cc1OC	-5.8	11.6	-3.1	-3.9	1.3	7.5	·	·
Cc1c(Cl)cccc1NC(=S)NCC(c1cccnc1)N(C)C (stereo unspecified)	i	-13.0	0.5	0.4	473.8*	1.7	14.8	5.7
Cc1ccc(-c2nn(-c3cccc(F)c3)cc2CN(Cc2nccn2C)C(C)C)o1	1.2	10.5	-4.1	-4.8	-0.2	-9.4	·	·
COc1ccc(CC(=O)NCC(c2ccc(OC)cc2)N(C)C)cc1 (stereo unspecified)	-160.0	2.9	-1.0	-1.3	31.2*	-4.2	2.7	0.7
COc1ccccc1C(C)NCC(=O)Nc1c(F)cccc1F (stereo unspecified)	2.6	5.1	-1.8	1.5	-0.5	0.7	·	·
CC(=O)Nc1ccc(NC(=O)C(=O)NCC(c2ccco2)N2CCc3ccccc3C2)cc1 (stereo unspecified)	-134.5	-13.6	8.0	-0.5	20.7*	·	22.5*	8.0
CC1=CC(=O)C(C(C)C)=C/C1=N/OS(=O)(=O)c1ccccc1	i	-63.7	30.4*	-4.2	205.5*	-3.3	82.6*	28.6*
CCOc1ccc(C(=O)SC2=NCCS2)cc1	-4.5	1.9	0.4	1.1	0.8	-1.5	·	·
CC(=O)OCC=C1CCC2C3CC(C)C4=CC(=O)CCC4(C)C3C(O)CC12C (stereo unspecified)	-51.8	-26.7	6.9	·	10.4	·	·	·
Cc1ccc(C(=O)Nc2cccc(NC(=O)CN3CCCCC3)c2)cc1	6.5	7.0	-1.9	-3.7	-1.4	-2.1	·	·
COc1cc(SC)ccc1C(=O)N1CCN(S(=O)(=O)/C=C/c2ccccc2)CC1	-3.0	-1.9	0.7	0.5	0.8	·	·	·
OCC1(CCc2ccccc2)CCN(Cc2cccn2-c2cccnc2)CC1	i	3.0	-12.1	-3.4	143.5*	4.5	384.5*	1.9
CCCCCCCCCCCCCCC(O)C[N+](C)(CCO)CCO (stereo unspecified)	10.8	2.1	-0.6	·	-2.5	·	·	·
CN(C)C(CNC(C(=O)Nc1ccc([N+](=O)[O-])cc1Br)c1ccccc1)c1ccccc1 (stereo unspecified)	-317.6	35.4	9.6	-6.3	65.9*	-11.8	79.0*	4.1
O=C(NCC1CCCO1)c1cccc(S(=O)(=O)Nc2ccc(F)cc2)c1 (stereo unspecified)	0.4	-19.7	5.4	-1.4	-0.1	·	·	·
COc1ccccc1CN1CCN(C(CC(C)C)c2nnnn2Cc2cccs2)CC1 (stereo unspecified)	-267.7	-37.9	8.0	-3.0	45.6*	-2.9	62.9*	2.1
Cc1ccc2nc(-c3ccccc3)cc(C(=O)NCC(c3ccco3)N(C)C)c2c1 (stereo unspecified)	-228.4	13.0	-5.4	-2.1	35.9*	·	1.0	-3.0
COc1ccc(C(=O)COC(=O)CCN2C(=O)C3C4CC(C(Br)C4Br)C3C2=O)cc1 (stereo unspecified)	9.2	24.1	12.6	-1.2	-1.5	-3.0	·	·
CCN(CC)S(=O)(=O)c1ccc(NC(=O)c2ccc(Sc3nncn3C)c([N+](=O)[O-])c2)cc1	-25.2	-14.4	1.7	0.0	5.0	-6.2	·	·
Cc1cccc(OCCC(=O)NCC(c2ccccc2)N(C)C)c1 (stereo unspecified)	-143.6	17.1	3.3	0.0	28.4*	1.0	49.3*	1.9
CC(C)[C@H](NC(=O)c1c(F)cccc1F)C(=O)Nc1cccc(Br)c1	-126.2	-31.9	8.2	0.2	21.9*	1.2	11.9	-0.4
O=C(OCC(=O)N(CCc1ccccc1)Cc1ccccc1)c1cccc(S(=O)(=O)N2CCOCC2)c1	-9.5	-6.6	2.7	·	2.3	·	·	·
SMILES	MOR-DOR inv ag	HTR5A inv ag	HTR5A ag	beta cell repl	MOR-DOR ag	p-CIP stab down	OPRM1-D1 ag cf	HTR5A ag ctr2	others
CCc1ccc(NC(=O)Nc2ccc3c(c2)N(C)C(=O)CS3)cc1	-487.7	-10.9	3.6	-4.5	96.3*	-16.3	55.0*	4.7
CCC(OC(=O)CN1C(=O)C(=O)c2ccccc21)C(=O)Nc1ccccc1OC (stereo unspecified)	49.5*	23.4*	-7.9	-0.9	-6.1	3.9	·	·	MOR-DOR inv conf=3.2;HTR5A inv ctr2=-7.1
Cc1ccc(NC(=O)NCC(c2ccccc2)N(C)C)cc1 (stereo unspecified)	i	8.2	-2.3	-1.9	352.9*	-7.3	23.2*	16.7*
COc1ccccc1NC(=O)C(C(C)C)N1C(=O)c2ccccc2C1=O (stereo unspecified)	11.6	14.4	-4.2	-1.0	-2.4	2.3	·	·
Cc1cccc(NC(=S)NCC(c2cccnc2)N(C)C)c1C (stereo unspecified)	i	9.9	-3.8	0.0	415.6*	-30.0	411.9*	3.6
Cc1ccc(S(=O)(=O)N2CCOCC2)cc1C(=O)OC(C)C(=O)c1ccccc1 (stereo unspecified)	-1.0	-0.7	0.2	-3.3	0.2	·	·	·
O=C1NC(=O)C(c2ccccc2)(c2ccc(Cl)cc2Cl)N1 (stereo unspecified)	8.3	-7.6	1.9	·	-1.7	·	·	·
Cc1ccc(NC(=O)CCn2c(=O)[nH]c3ccsc3c2=O)cc1F	16.2	-15.3	-1.3	0.0	-2.3	-13.2	·	·
CNC(=O)/C(C#N)=C/c1ccc(-c2ccc(OC)cc2[N+](=O)[O-])o1	-116.2	-0.5	0.2	-2.0	18.6*	-18.9	1.2	-6.3
CN(C)C(CNC(=O)CCOc1ccccc1)c1ccco1 (stereo unspecified)	-141.3	4.2	5.8	0.7	26.3*	-10.5	23.8*	3.2
COc1ccc(C(CNC(=O)c2cncc(Br)c2)N(C)C)cc1 (stereo unspecified)	i	3.4	-1.2	-1.2	274.2*	-6.2	232.1*	-1.2
Cc1c(C(=O)NCC(c2ccco2)N(C)C)oc2c(Cl)cccc12 (stereo unspecified)	-171.2	-24.0	0.5	0.4	31.7*	·	20.0*	30.1*
CCCCCC(C)NC(=O)c1cc(S(=O)(=O)N2CCCCC2)ccc1N1CCOCC1 (stereo unspecified)	10.0	2.2	-0.9	0.4	-2.5	·	·	·
